Experimental data as given in the supplement of paper PMC10720658.
± gives the standard deviation of the averaged measurements.

test system: AEK1 (Tb927.3.2440); assay: percent reduction in TR-FRET probe signal relative to DMSO control; higher = stronger displacement of ATP-site probe (binding); settings: 1 µM; incubation time 1 h

Compound | percent reduction in TR-FRET probe signal [%]
CCc1cccc(CC)c1NC(=O)N1Cc2[nH]nc(NC(=O)c3ccc(N4CCN(C)CC4)cc3)c2C1 | 29.3 ± 8.1
Cc1nc(NC(=O)N2CCC[C@H]2C(N)=O)sc1-c1csc(C(C)(C)C)n1 | 3.71 ± 6.7
COc1cc2ncnc(Nc3ccc(Cl)cc3F)c2cc1OC | 4.47 ± 2.8
CC[C@H](CO)Nc1nc(NCc2ccccc2)c2ncn(C(C)C)c2n1 [Roscovitine (Seliciclib,CYC202)] | -4.47 ± 5.4
C=CC(=O)Nc1cccc(Nc2nc(Nc3ccc(NC4CN(CCF)C4)cc3OC)ncc2C(F)(F)F)c1 | -12.2 ± 9.2
Cc1c(NC(=O)OC[C@@H]2COCCN2)cn2ncnc(Nc3ccc4c(cnn4Cc4cccc(F)c4)c3)c12 | -10.7 ± 4.8
COc1cc2nccc(Oc3ccc(NC(=O)NC4CC4)c(Cl)c3)c2cc1C(N)=O [Lenvatinib (E7080)] | 1.41 ± 13
Cc1cnc(Nc2ccc(F)cc2Cl)nc1-c1c[nH]c(C(=O)N[C@H](CO)c2cccc(Cl)c2)c1 | 9.02 ± 15
C=CC(=O)Nc1cccc(Oc2nc(Nc3ccc(N4CCN(C)CC4)cc3)nc3ccsc23)c1 | -10.3 ± 4.1
CCn1c(=O)c(-c2ccc(-c3cncs3)cc2Cl)cc2cnc(Nc3ccc(N4CCN(C)CC4)cc3)nc21 | 43.6 ± 6.3
CC(C)n1nc(-c2cc3cc(O)ccc3[nH]2)c2c(N)ncnc21 | 5.23 ± 4.5
O=C(Nc1cccnc1)c1cc(-c2ccnc(F)c2)ccc1OCc1ccccc1 | -0.16 ± 3.2
NC(=O)c1ccc(N(C(N)=O)c2c(F)cccc2F)nc1-c1ccc(F)cc1F | -4.77 ± 9.4
COc1ccc(-c2ccc3c(N4CCOCC4)nc(N4C[C@@H](C)O[C@@H](C)C4)nc3n2)cc1CO | -3.76 ± 6.3
COc1cc2ncnc(Nc3ccc(F)c(Cl)c3)c2cc1NC(=O)/C=C/CN1CCCCC1 | -9.62 ± 5
Nc1ccc(C(=O)Nc2cccc(-c3nc(N4CCOCC4)c4oc5ncccc5c4n3)c2)cn1 | -7.4 ± 3

Compound | percent reduction in TR-FRET probe signal [%]
Cc1c[nH]c(-c2cnc(NCCNc3ccc(C#N)cn3)nc2-c2ccc(Cl)cc2Cl)n1 | 2.8 ± 12
CCc1nc(-c2cccc(C)c2)c(-c2ccnc(NC(=O)c3ccccc3)c2)s1 | -2.96 ± 11
C=CC(=O)Nc1ccc2ncnc(Nc3ccc(OCc4cccc(F)c4)c(Cl)c3)c2c1.Cc1ccc(S(=O)(=O)O)cc1 | 4.49 ± 7.8
C=CC(=O)Nc1cccc(Nc2nc(Nc3ccc(N4CCN(C(C)=O)CC4)cc3OC)ncc2C(F)(F)F)c1 | -2.96 ± 7.5
N#Cc1c(O)c2c(-c3ccc(-c4ccccc4O)cc3)csc2[nH]c1=O | -7.05 ± 2.1
CCN1/C(=C/C(C)=O)Sc2ccc(OC)cc21 | 2.44 ± 5.9
CCOc1cc2ncc(C#N)c(Nc3ccc(F)c(Cl)c3)c2cc1NC(=O)/C=C/CN(C)C [Pelitinib (EKB-569)] | 4.14 ± 4.7
COc1cc2ncnc(Nc3ccc(O)c(Br)c3)c2cc1OC | -7.2 ± 7.7
Cl.O=S(=O)(c1cccc2cnccc12)N1CCCNCC1 [Fasudil (HA-1077) HCl] | 4.93 ± 2
CNC(=O)c1cc(Oc2ccc3nc(N[C@@H]4CCCC[C@H]4O)sc3c2)ccn1 | -6.41 ± 1.1
NC1(Cc2ccc(Cl)cc2)CCN(c2ncnc3[nH]ccc23)CC1 | 2.05 ± 3.4
CO[C@H]1C[C@@H]2CC[C@@H](C)[C@@](O)(O2)C(=O)C(=O)N2CCCC[C@H]2C(=O)O[C@H]([C@H](C)C[C@@H]2CC[C@H](n3cnnn3)[C@H](OC)C2)CC(=O)[C@H](C)/C=C(\C)[C@@H](O)[C@@H](OC)C(=O)[C@H](C)C[C@H](C)/C=C/C=C/C=C/1C [Zotarolimus(ABT-578)] | -16.6 ± 5
CC1(C)CNc2cc(NC(=O)c3cccnc3NCc3ccncc3)ccc21.O=P(O)(O)O.O=P(O)(O)O [Motesanib Diphosphate (AMG-706)] | 2.79 ± 7.6
C[C@H](NC(=O)/C(C#N)=C/c1cccc(Br)n1)c1ccccc1 | -10.8 ± 3.7
Clc1ccc(C2(c3ccc(-c4cn[nH]c4)cc3)CCNCC2)cc1 | 27.3 ± 17
Cc1[nH]c(/C=C2\C(=O)Nc3ccc(S(=O)(=O)Cc4c(Cl)cccc4Cl)cc32)c(C)c1C(=O)N1CCC[C@@H]1CN1CCCC1 | -5.64 ± 15
